Reference: the supplement of paper PMC10646978
± gives the standard deviation.

Key:
Details in all cases: modulator concentration 10 µM
[1] = test system: RAW-Dual (murine macrophage reporter line); assay: NF-kB reporter (SEAP) activity fold change vs agonist alone; higher = enhanced NF-kB activity
Outline: (§1)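 RAW-Dual murine macrophage reporter cells were plated at 50 000 per well in 384-well plates, pin-transferred compound to 10 μM final, and pre-incubated for 1 hour at 37 °C before a PRR agonist was added and the cells incubated overnight. NF-κB activity was read from supernatant SEAP with QUANTI-Blue at 620 nm absorbance, and IRF activity from Lucia luciferase with QUANTI-Luc by luminescence. Each signal was expressed as fold change by dividing by the mean agonist-only control on the same plate. Two replicate plates were averaged, with errors obtained by propagation.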

[2] = test system: RAW-Dual (murine macrophage reporter line); assay: IRF reporter (Lucia luciferase) activity fold change vs agonist alone; higher = enhanced IRF activity
Outline: as §1

[3] = test system: RAW-Dual (murine macrophage reporter line); assay: viability score (confluency relative to resting cells, overnight) (fraction); higher = more viable, active = viable (0.7 or more)
Outline: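 RAW-Dual macrophages in 384-well plates were exposed overnight to compound at 10 μM final. Confluency was imaged with IncuCyte, and two confluency masks were generated with IncuCyte software over all imaged wells. The viability score is confluency expressed relative to resting cells. Compounds were called viable if both masks exceeded 70% of resting cells.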

[4] = agonist: CpG ODN 1826 0.5 ug/mL

| Structure (SMILES) | NF-kB reporter [1, 4] | NF-kB reporter ([1]; agonist: LPS 0.1 ug/mL) | NF-kB reporter ([1]; agonist: MPLA […]) | IRF reporter ([2]; agonist: 3'3'-cGAMP 10 ug/mL) | IRF reporter ([2]; agonist: LPS 0.1 ug/mL) | IRF reporter ([2]; agonist: MPLA […]) | viability score [3] |
| --- | --- | --- | --- | --- | --- | --- | --- |
| O=C(COC(=O)c1ccc2ccccc2n1)c1ccc(Br)cc1 | 0.988 ± 0.16 | 1.05 ± 0.11 | 1.06 ± 0.14 | 0.972 ± 0.033 | 1.29 ± 0.25 | 1.42 ± 0.26 | 1 (active) |
| N[C@@H]1CONC1=O | 0.988 ± 0.074 | 0.913 ± 0.14 | 0.959 ± 0.037 | 0.929 ± 0.092 | 1.05 ± 0.094 | 1.06 ± 0.082 | 1 (active) |
| CCCC(=O)Nc1ccc(OCC(O)CNC(C)C)c(C(C)=O)c1.Cl (centres undefined) | 1.14 ± 0.1 | 1.03 ± 0.05 | 0.983 ± 0.022 | 0.94 ± 0.054 | 1.01 ± 0.12 | 0.864 ± 0.11 | 0.999 (active) |
| O=S1(=O)N=C(NN=Cc2ccccc2O)c2ccccc21 | 1 ± 0.081 | 0.95 ± 0.14 | 1.1 ± 0.12 | 1 ± 0.049 | 1.25 ± 0.16 | 1.46 ± 0.25 | 1.03 (active) |
| Nc1c2c(nc3ccccc13)CCCC2O (centres undefined) [Prestw-448] | 0.958 ± 0.059 | 0.88 ± 0.068 | 0.958 ± 0.026 | 1.01 ± 0.042 | 0.964 ± 0.05 | 0.906 ± 0.087 | 0.994 (active) |
| COc1ccccc1S(=O)(=O)N1CC(Oc2nc3c(C(F)(F)F)cccc3s2)C1 | 0.935 ± 0.047 | 1.18 ± 0.097 | 1.38 ± 0.14 | 1.4 ± 0.15 | 1.43 ± 0.23 | 1.5 ± 0.4 | 1 (active) |
| CC(C)c1noc(CN2CCC(n3nc(C(F)(F)F)n(C)c3=O)CC2)n1 | 0.975 ± 0.13 | 1.11 ± 0.091 | 0.939 ± 0.069 | 0.993 ± 0.05 | 1.08 ± 0.12 | 1.15 ± 0.13 | 1 (active) |
| O=C1SC(=Cc2ccc([N+](=O)[O-])cc2)C(=O)N1Cc1ccccc1 | 0.98 ± 0.064 | 1.04 ± 0.069 | 0.951 ± 0.071 | 0.989 ± 0.042 | 1.5 ± 0.28 | 1.23 ± 0.12 | 1 (active) |
| CO[C@@]12[C@H](COC(N)=O)C3=C(C(=O)C(C)=C(N)C3=O)N1C[C@@H]1N[C@@H]12 | 2.4 ± 0.14 | 1.47 ± 0.1 | 2.16 ± 0.18 | 1.21 ± 0.069 | 1.42 ± 0.099 | 1.24 ± 0.24 | 0.644 (inactive) |
| O=C(NC1CCN(CCCCC2(C(=O)NCC(F)(F)F)c3ccccc3-c3ccccc32)CC1)c1ccccc1-c1ccc(C(F)(F)F)cc1 | 0.881 ± 0.043 | 0.952 ± 0.12 | 1.08 ± 0.062 | 0.983 ± 0.045 | 1.46 ± 0.33 | 1.44 ± 0.53 | 0.968 (active) |
| O=C(Oc1coc(CSc2ncccn2)cc1=O)c1ccc([N+](=O)[O-])cc1 | 0.972 ± 0.16 | 1.15 ± 0.13 | 1.03 ± 0.15 | 0.996 ± 0.03 | 1 ± 0.22 | 1.03 ± 0.1 | 0.986 (active) |
| CCOCCOC(=O)C1=C(C)NC2=C(C(=O)CCC2)C1c1coc2ccc(C)cc2c1=O (centres undefined) | 0.973 ± 0.083 | 0.961 ± 0.12 | 0.993 ± 0.12 | 1.01 ± 0.029 | 1.41 ± 0.14 | 1.18 ± 0.11 | 1.01 (active) |
| O=c1c(O)c(-c2ccc(O)c(O)c2)oc2cc(O)cc(O)c12 | 1.06 ± 0.26 | 1.04 ± 0.093 | 1.47 ± 0.12 | 0.356 ± 0.021 | 1.08 ± 0.23 | 1.12 ± 0.14 | 0.982 (active) |
| O=C1CCCc2[nH]ccc21 | 1.03 ± 0.12 | 1.03 ± 0.11 | 1.01 ± 0.092 | 1.02 ± 0.084 | 1.04 ± 0.094 | 0.998 ± 0.21 | 0.999 (active) |
| COc1cc2nc(N(C)CCCNC(=O)C3CCCO3)nc(N)c2cc1OC.Cl (centres undefined) | 0.585 ± 0.096 | 0.838 ± 0.14 | 0.958 ± 0.056 | 0.382 ± 0.26 | 0.996 ± 0.22 | 1.09 ± 0.2 | 0.996 (active) |
| CC1CC(OC(=O)C(O)c2ccccc2)CC(C)(C)N1C (centres undefined) [Prestw-794] | 1.07 ± 0.17 | 1.25 ± 0.12 | 1.02 ± 0.08 | 0.97 ± 0.027 | 1.09 ± 0.2 | 1.22 ± 0.15 | 1 (active) |
| Cl.Clc1ccccc1CN1CCc2sccc2C1 | 0.93 ± 0.092 | 0.952 ± 0.11 | 0.916 ± 0.024 | 0.902 ± 0.05 | 1.01 ± 0.14 | 1.1 ± 0.25 | 0.992 (active) |
| COC(=O)Nc1nc2cc(S(=O)c3ccccc3)ccc2[nH]1 (centres undefined) [Prestw-1459] | 1.03 ± 0.087 | 0.896 ± 0.079 | 0.932 ± 0.051 | 0.896 ± 0.04 | 0.825 ± 0.13 | 0.884 ± 0.23 | 0.999 (active) |
| COc1ccc2c(Cl)c(C(=O)N3CCc4ccccc4C3)sc2c1 | 0.875 ± 0.13 | 0.87 ± 0.052 | 1.81 ± 0.77 | 0.845 ± 0.05 | 1.38 ± 0.095 | 1.48 ± 0.13 | 1.01 (active) |
| O=C(Nc1cc(C(F)(F)F)cc(C(F)(F)F)c1)c1cc(Br)ccc1Cl | 0.966 ± 0.11 | 1.02 ± 0.066 | 0.912 ± 0.059 | 0.693 ± 0.043 | 1.52 ± 0.2 | 1.05 ± 0.2 | 1.01 (active) |
| O=c1c2ccccc2n(Cc2nc(-c3ccc(F)c(F)c3)no2)c(=O)n1C1CC1 | 0.84 ± 0.076 | 1.21 ± 0.096 | 0.923 ± 0.11 | 0.995 ± 0.074 | 1.04 ± 0.074 | 1.07 ± 0.15 | 0.971 (active) |
| COC(=O)C1=C(C)NC2=C(C(=O)CC(C)(C)C2)C1c1ccc(OC)c(O)c1 (centres undefined) | 1.02 ± 0.095 | 0.981 ± 0.055 | 1.01 ± 0.069 | 1.01 ± 0.077 | 1.13 ± 0.16 | 1.05 ± 0.065 | 1.01 (active) |
| O=C(Nc1ccc(F)cc1)c1ccccc1Br | 1.06 ± 0.092 | 1.06 ± 0.069 | 1 ± 0.065 | 0.73 ± 0.055 | 1.06 ± 0.065 | 1.04 ± 0.22 | 0.979 (active) |
| Cc1ccc(-c2ccc3nnc(CCC(=O)NCc4ccc(C(F)(F)F)cc4)n3n2)cc1C | 0.671 ± 0.041 | 1.04 ± 0.086 | 1.04 ± 0.07 | 0.747 ± 0.047 | 1.15 ± 0.23 | 1.16 ± 0.41 | 0.94 (active) |
| CCCC(=O)Nc1ccc(N2CCOCC2)c(Cl)c1 | 1.09 ± 0.21 | 1.04 ± 0.098 | 0.964 ± 0.098 | 0.875 ± 0.026 | 1.28 ± 0.22 | 1.21 ± 0.12 | 1 (active) |
| COC(=O)C1C(=O)C(=CNCc2ccccc2)C(=O)CC1(C)C (centres undefined) | 1.12 ± 0.1 | 0.99 ± 0.072 | 0.943 ± 0.035 | 1.04 ± 0.18 | 1.06 ± 0.049 | 0.992 ± 0.066 | 1 (active) |
| Cl.Cl.OCCOCCN1CCN(C(c2ccccc2)c2ccc(Cl)cc2)CC1 (centres undefined) | 1.21 ± 0.051 | 1.51 ± 0.12 | 2.68 ± 0.22 | 0.726 ± 0.034 | 1.27 ± 0.25 | 1.45 ± 0.37 | 0.965 (active) |
